An excerpt weighted towards active compounds, which were near 2.4% of everything screened.
D2 ag-1 – activates the human D2 dopamine receptor; P14416; DiscoveRx PathHunter D2 beta-arrestin, luminescence, 90 min; 100% = 57 uM dopamine signal; activation, % (test concentration not listed); hit rate 0.084% among 360,000; in the data active = activation above about 40%; inconclusive = between about 15% and that limit
Target sequence (P14416 whole entry, looked up): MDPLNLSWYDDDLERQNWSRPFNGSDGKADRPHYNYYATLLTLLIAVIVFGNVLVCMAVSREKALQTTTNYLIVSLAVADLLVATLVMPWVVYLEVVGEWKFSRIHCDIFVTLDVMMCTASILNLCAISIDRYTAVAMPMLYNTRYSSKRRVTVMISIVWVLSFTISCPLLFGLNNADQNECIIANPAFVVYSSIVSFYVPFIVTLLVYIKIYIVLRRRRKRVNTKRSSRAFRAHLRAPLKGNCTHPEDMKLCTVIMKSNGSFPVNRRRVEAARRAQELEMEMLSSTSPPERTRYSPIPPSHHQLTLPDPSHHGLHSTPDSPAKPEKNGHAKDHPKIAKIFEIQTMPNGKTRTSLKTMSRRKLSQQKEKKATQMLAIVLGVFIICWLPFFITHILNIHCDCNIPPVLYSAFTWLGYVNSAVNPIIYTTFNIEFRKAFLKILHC
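Agonist mode: compounds alone added to overnight-plated D2 PathHunter cells for 90 min at 37 C, with 57 uM final dopamine (EC100) defining full response. Beta-arrestin recruitment detected by chemiluminescent reagent, read after 1 h at ambient temperature.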
D2 ag-2 – D2 dopamine receptor (human) agonism | HEK293 T-REx D2 cells, calcium flux agonist mode | activation, % at 2 µM | hit rate 0.53% among 340,000;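 active = activation over 3 SD above normal in the single-dose calcium agonist read, cut at about 30% in these data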
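Agonism is scored from calcium flux in a force-coupled, inducible HEK293 cell line expressing D2, read kinetically for 180 s after compound addition against dopamine controls.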
D2 antag – antagonists of human D2 dopamine receptor; HEK293 TREx D2 cells, calcium flux, dopamine EC80; AID 485344; P14416; inhibition, % at 10 µM; hit rate 2% among 340,000; in the data active = inhibition above about 30%; inactive = below that, where a call was filed
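In this primary screen, negative modulation is detected by tracking calcium flux after an EC80 dopamine challenge in inducible HEK293 T-REx D2 cells preexposed to test compound for 180 s.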
D2 PAM-1 – D2 dopamine receptor (human) potentiation. HEK293 T-REx D2, calcium flux, EC20 dopamine potentiation. P14416. potentiation, % at 10 µM. hit rate 0.34% among 340,000. AID 485347;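 active = potentiation over 3 SD above the plate norm, cut at about 30% in these data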
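Calcium flux readout, no-wash dye, 1 read/s. Inducible HEK293 Trex D2 line, overnight 30 C. Compound alone 180 s (agonist flags), then EC20 dopamine, another 180 s to score potentiation.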
D2 PAM-2 – potentiates the human D2 dopamine receptor allosterically | potentiation, % (no concentration beside the values) | DiscoveRx D2 beta-arrestin cells, luminescence, 90 min; 100% = 57 uM dopamine signal | P14416 | AID 624464 | hit rate 0.23% among 360,000; in the data active = potentiation above about 50%; inconclusive = mostly about 30% to 49%
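PathHunter D2 cells, attached overnight at 37 deg C, received compound in DMSO plus dopamine at EC20 (50 nM final) for 90 min at 37 deg C. Beta-arrestin recruitment was read as luminescence after 1 h with detection reagent at ambient temperature.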
A number is an active result; – = inactive; ? = inconclusive; · = not tested or not shown; ! = not confirmed by another sample.

SMILES	D2 ag-1	D2 ag-2	D2 antag	D2 PAM-1	D2 PAM-2
C/C(=N\NC(=O)c1c(Cl)c(C)nn1C)c1cccc(NC(=O)c2cccc(F)c2)c1	–	–	49.3	–	–
CCOC(=O)Cc1cc(=O)n2[nH]c(C)c(-c3ccc(OC)cc3)c2n1	–	–	–	30.8	–
Cc1ccc(-c2nc3ncccn3c2Nc2ccc3c(c2)OCO3)o1	–	–	–	–	63
O=C(Nc1ccc(-n2nncc2-c2ccco2)cc1)c1cccc(F)c1	–	–	42	–	–
Cc1cc(C)n2nc(SCc3ncc(-c4ccccc4)o3)nc2n1	–	–	–	–	–
COc1ccc(C2CNC(=O)C2)cc1OC1CCCC1 (stereo not given)	–	70!	71!	–	–
COc1ccc(OC)c(NC(=O)c2ccc(OCC(=O)N3CCOCC3)c(OC)c2)c1	–	–	–	–	–
Cc1ccc(NC(=O)N2CC3CCCN3c3ccccc32)c(C)c1 (stereo not given)	·	·	·	–	·
Cc1ccc(-n2nc3c(N4CCC(C(=O)NCc5ccc(C)o5)CC4)nnc(C)c3c2C)cc1	–	–	–	31	–
O=C(c1ccco1)N1CCN(Cc2ccc(F)cc2)CC1	44	81	58	–	?
CCn1c(COc2ccccc2)nnc1SCC(=O)Nc1cc(OC)ccc1OC	–	·	·	·	–
Cn1cc(CN2CCN(c3ccccc3)CC2)c2ccccc21	–	74.1	80.9	–	–
Cc1oc(-c2ccccc2F)nc1CS(=O)(=O)CC(=O)NCCCN1CC(C)CC(C)C1 (stereo not given)	–	–	48	–	–
CN1c2ccccc2-c2nc(SCC(=O)Nc3ccccc3C(F)(F)F)ncc2S1(=O)=O	·	–	·	–	·
CCCCNC(=O)c1nn(-c2ccc(C)cc2)c(=O)c2c1c1ccccc1n2C	·	–	·	–	·
CN1CCN(NC(=O)CSc2ccc(Cl)cc2Cl)CC1	–	–	45.8	–	–
CC(OCC(O)CN(C)CCOc1ccccc1)c1ccc(Cl)cc1 (stereo not given)	–	32	–	–	–
CCOc1ccc(S(=O)(=O)N(CC(=O)Nc2ccc(OC)c(Cl)c2)c2ccccc2)cc1	·	–	·	–	·
COc1ccccc1N1CCN(C2CCCN(Cc3c(F)cccc3F)C2)CC1 (stereo not given)	–	–	53	–	–
CC(CNC(=O)C1CCN(C(=O)c2cc3sccc3n2C)CC1)c1ccccc1 (stereo not given)	·	–	·	–	·
CCC1CCc2c(sc(NC(=O)C3c4ccccc4Oc4ccccc43)c2C(=O)OC)C1 (stereo not given)	·	–	·	–	·
O=C(N(Cc1ccccc1)c1ccccn1)C12CC3CC(CC(C3)C1)C2	–	–	–	–	–
CCc1ccccc1Nc1cc(C(=O)NCCc2ccccc2)c2ccccc2n1	·	–	·	–	·
Cc1onc(-c2ccccc2)c1C(=O)NNC(=O)c1ccccc1O	–	–	–	–	–
COc1cc(NC(=O)c2cc(-c3ccco3)on2)cc(OC)c1OC	–	–	33	–	–
SMILES	D2 ag-1	D2 ag-2	D2 antag	D2 PAM-1	D2 PAM-2
Brc1ccccc1OCCCN1CCCCCC1	–	–	46	–	–
CCN1CCCC1CNC(=O)c1csc2c1CCCC2 (stereo not given)	–	–	86	–	–
O=C(Nc1cccc(Cl)c1)C1CCN(c2nc3ccccc3nc2C(F)(F)F)CC1	·	–	·	–	·
COCCN(CC(=O)Nc1cccc(C)c1C)C(=O)c1ccc2c(c1)OCO2	–	–	–	–	–
O=C(C1COc2ccccc2O1)N1CCN(c2nc3ccc(F)cc3s2)CC1 (stereo not given)	·	–	·	–	·
COc1cc(NC(=O)NCC2CCN(Cc3ccccc3Cl)CC2)cc(OC)c1OC	–	–	–	–	–
CN(C)c1ccc(N/C=C/C(=O)C(C)(C)C)cc1	–	–	–	–	65.9
Cc1ccccc1N1CCN(CCCCN2C(=O)C3CCCN3C2=O)CC1 (stereo not given)	–	–	59	–	–
O=C(CSc1n[nH]c(-c2ccccc2Cl)n1)NCCc1ccccc1	·	–	·	–	·
Cc1ccc2nc(N3C(=O)C(O)=C(C(=O)c4ccc(C)o4)C3c3ccco3)sc2c1 (stereo not given)	–	–	31	–	–
COc1cccc(-c2nc3c(C#N)c[nH]n3c2NC2CCCCC2)c1	·	–	·	–	·
C=C(C)Cn1c(SCC(=O)Nc2cc(C)ccc2C)nc2sc3c(c2c1=O)CCCC3	·	–	·	–	·
COc1ccc(C2=NS(=O)(=O)N(C)C(C(=O)N3CCC(C(N)=O)CC3)=C2)cc1	–	–	35	–	–
COc1ccc(CCNS(=O)(=O)c2ccc(C3CNC(=O)C3)cc2)cc1OC (stereo not given)	–	·	·	·	–
O=C(NC1CCCCC1)c1cccc2c1C(=O)c1ccc(N3CCCC3)cc1S2(=O)=O	–	·	·	·	–
Cc1cc(C)c(S(=O)(=O)NCCc2sc3nc(-c4ccc(F)cc4)nn3c2C)c(C)c1	·	–	·	–	·
Cc1ccc(NC(=O)CSc2nnc(COc3ccc(Cl)cc3)o2)cc1	·	–	·	–	·
COc1cccc(-c2csc(N3CCN(C(=S)Nc4cccc(C)c4)CC3)n2)c1	–	–	85.8	–	–
O=C(c1cc2cc3ccc(Cl)cc3nc2o1)N1CCN(c2cccc(Cl)c2)CC1	·	–	·	–	·
CCC1CCc2sc(C(=O)NC3CCN(Cc4ccccc4)CC3)cc2C1 (stereo not given)	–	–	77	–	–
Cc1cc(NS(=O)(=O)c2ccc(NC(=O)c3ccc(Cl)cc3[N+](=O)[O-])cc2)no1	–	–	40.7	–	?
Nc1nc(CN2CCN(C(=O)c3ccco3)CC2)nc(Nc2cccc(Cl)c2)n1	?	38	–	–	–
COc1ccccc1C1CCN(Cc2ccc3ccccc3c2)CC1	–	–	85	–	–
COc1cc(CCC(=O)Nc2cccc(S(=O)(=O)N(C)C)c2)cc(OC)c1OC	–	–	39	–	–
Cc1cc(C)cc(NC(=O)Cn2c(=O)n(C(C)C)c(=O)c3oc4ccccc4c32)c1	·	–	·	–	·
SMILES	D2 ag-1	D2 ag-2	D2 antag	D2 PAM-1	D2 PAM-2
COC(=O)c1[nH]c2cccc(C)c2c1NC(=O)CN1CCN(C(=O)c2ccco2)CC1	–	–	–	–	–
O=C(Nc1ccccc1)C(=O)Nc1ccc2c(c1)N(C(=O)C1CC1)CCC2	–	–	35	–	–
N#Cc1cnn(Cc2ccccc2)c1/N=C/N1CCOCC1	–	–	34.2	·	–
O=C(Nc1ccc2nc(SCC(=O)N3CCc4ccccc43)sc2c1)c1ccc(F)cc1	·	–	·	–	·
COCCn1c(=O)[nH]c2cc(C(=O)Nc3cccc(F)c3)ccc2c1=O	–	39.9	–	–	–
CCC(=O)N1CCc2cc(S(=O)(=O)NC(CC(C)C)C(=O)Nc3cccc(C)c3C)ccc21 (stereo not given)	·	–	·	–	·
